Reference: PubChem BioAssay AID504840 (Johns Hopkins Ion Channel Center, 2011)
Hit rate of the full screen: of about 1,500 compounds, about 890 (59%) were called active.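 The calls were made as follows: active = inhibition of the choline-evoked signal at any tested dose together with a fitted dose-response curve; inactive = no inhibition at any dose or no curve.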 So high a share suggests a set chosen from earlier hits. Only a sample is shown. Potency and affinity values are given separately.

target: High affinity choline transporter 1 (Homo sapiens) (UniProt Q9GZV3); assay: CHT inhibitors, dose response, cell-based, 5-point CRC, membrane potential dye (AID 504840); conditions: HEK293-CHT, choline-induced depolarization, CHT with LV-to-AA double alanine mutation; series mostly up to 37 µM
Sequence (Q9GZV3 whole entry, looked up): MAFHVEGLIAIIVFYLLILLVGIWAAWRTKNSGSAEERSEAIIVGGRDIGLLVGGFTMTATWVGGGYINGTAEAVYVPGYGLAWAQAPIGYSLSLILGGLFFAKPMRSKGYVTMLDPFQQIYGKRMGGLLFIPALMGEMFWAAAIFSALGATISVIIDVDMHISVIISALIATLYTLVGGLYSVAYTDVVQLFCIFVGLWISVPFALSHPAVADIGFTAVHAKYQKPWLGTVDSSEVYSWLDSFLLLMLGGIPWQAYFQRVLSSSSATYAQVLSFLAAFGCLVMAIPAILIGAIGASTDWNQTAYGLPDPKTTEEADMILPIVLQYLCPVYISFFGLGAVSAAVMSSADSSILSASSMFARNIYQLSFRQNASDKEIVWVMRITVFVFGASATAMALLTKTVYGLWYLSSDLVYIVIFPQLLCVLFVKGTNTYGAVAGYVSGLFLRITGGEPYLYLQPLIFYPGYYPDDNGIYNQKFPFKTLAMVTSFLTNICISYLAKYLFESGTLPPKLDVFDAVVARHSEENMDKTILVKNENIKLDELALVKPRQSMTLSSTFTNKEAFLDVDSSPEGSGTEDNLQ

outcome, inactive:
O=C(CC(c1ccccc1)c1ccccc1)Nc1ccncc1
CC(O)c1cccc(NC(=O)CC(c2ccccc2)c2ccccc2)c1 (stereo unspecified)
O=C(O)CC(NC(=O)c1sc2ccccc2c1Cl)c1ccc(OC2CCCC2)cc1 (stereo unspecified)
O=C(O)c1ccc2c(c1)N(Cc1ccc(F)cc1)C(=O)c1ccccc1S2
CC1CCCN(CCCNC(=O)c2ccc3c(c2)N(Cc2ccccc2F)C(=O)c2ccccc2S3(=O)=O)C1 (stereo unspecified)
Cc1ccc(C(=O)N/C(=C\C=C\c2ccccc2)C(=O)NCc2ccco2)cc1
CC(C)c1ccc(C(C)NC(=O)C2CCCC2)cc1 (stereo unspecified)
COc1ccccc1C(=O)NC(=S)NNC(=O)c1sc2ccccc2c1Cl
O=C(NNC(=S)NC(=O)c1sc2ccccc2c1Cl)c1ccc(Cl)cc1
Cc1onc(-c2ccccc2)c1C(=O)NNC(=S)NC(=O)c1ccc(Br)cc1
CCCOc1ccc(C(=O)NC(=S)NNC(=O)c2c(-c3ccccc3)noc2C)cc1
CCn1c(=O)n(CC)c2cc(S(=O)(=O)N3CCc4ccccc43)ccc21
O=C(NNS(=O)(=O)c1ccccc1[N+](=O)[O-])c1cc2ccccc2cc1O
C=CCN(CC=C)S(=O)(=O)c1ccc2nc(NC(=O)C3CCCO3)sc2c1 (stereo unspecified)
CC(OC(=O)CCN1C(=O)c2cccc([N+](=O)[O-])c2C1=O)C(=O)Nc1cc(Cl)cc(Cl)c1 (stereo unspecified)
CCOC(=O)c1sc(NC(=O)CSc2nc3c(c(=O)n2-c2ccc(C)cc2)SCC3)c(C(=O)OCC)c1C
CCc1c(C2(O)CCCCC2)[nH]c2cc(C(F)(F)F)ccc12
Cc1cc(NS(=O)(=O)c2ccc(NC(=O)/C=C/c3c(F)cccc3Cl)cc2)nc(C)n1
Cc1cc(C)cc(NC(=O)c2ccc(N3C(=O)C4CCCCC4C3=O)cc2)c1 (stereo unspecified)
Cc1ccc(NC(=O)c2ccc(Cn3cc([N+](=O)[O-])cn3)cc2)c(C)c1
CN(Cc1ccccc1)CC(O)COc1ccc(CNCc2cc3ccccc3s2)cc1 (stereo unspecified)
O=C(O)CC(Cc1ccc(Cl)cc1)C(=O)Nc1cc(Cl)ccc1Cl (stereo unspecified)
Cc1cc(NCCCn2ccnc2)n2ncc(-c3ccc(Cl)cc3)c2n1
C=CCNC(=O)c1ccc(C2SCC(=O)N2Cc2ccccc2)cc1 (stereo unspecified)
CCOC(=O)C1(CCOC)CCN(Cc2ccc(C(=O)OC)cc2)CC1
Cc1ccc(C(=O)NCC(=O)N2CCC(Cc3ccccc3)CC2)cc1
CC(C)CNS(=O)(=O)c1ccc(CCC(=O)N2CCN(Cc3ccc4c(c3)OCO4)CC2)cc1
COc1ccc2c(c1)-c1c(ssc1=S)C(C)(C)N2
CC(C)OC(=O)CN1CCN(S(=O)(=O)c2cc(Cl)ccc2Cl)CC1
CC(=O)c1ccc(S(=O)(=O)N(C)C(C)CCc2ccco2)cc1 (stereo unspecified)
Cc1ccc(C(C)NC(=S)NCc2ccc(F)cc2)cc1C (stereo unspecified)
COc1cccc(NC(=S)N(Cc2ccc(C(=O)O)cc2)Cc2ccc(OC)c(OC)c2)c1
CCN(CC)CCCN(C(=O)c1ccco1)c1nc(-c2ccc(Cl)cc2)cs1
CCCCNC(=O)c1onc(CSc2ccc(C(C)C)cc2)c1C(=O)O
O=C1c2ccccc2-c2cccnc21
O=[N+]([O-])c1ccc(Nc2ccccc2O)c2nonc12
Cc1ccc2nc(Nc3ccccc3)cc(C)c2c1
CCc1ccc(N/C(=N/c2nc(C)cc(C)n2)NC(C)=O)cc1
CCSc1nnc2n1C(C)(C)Cc1ccccc1-2
CCOc1ccc(OCc2ccc(C(=O)N3CCCC3)o2)cc1
COc1ccc(C2CC(c3ccc(Br)cc3)=NN2C(=O)CN2CCCC2)cc1 (stereo unspecified)
COc1ccc(C2SCC(=O)N2CCc2ccc(OC)c(OC)c2)cc1 (stereo unspecified)
CC(=O)N1c2ccc(S(=O)(=O)NCc3ccccc3Cl)cc2CC1C (stereo unspecified)
CCOC(=O)N1CCN(C(=O)c2ccc3nc(N4CCC(C)CC4)sc3c2)CC1
CCOC(=O)c1oc2nc(C(C)C)c3c(c2c1N)CCC3
CCCc1nc2oc(C(=O)OCC)c(N)c2c2c1COC(C)(C)C2
Cc1ccc(CNc2ncc(-c3ccccc3)n2C)o1
OCCn1nc(-c2ccccc2)cc1-c1ccccc1
Cn1c(SCC(=O)N2CCN(c3ccccc3)CC2)nnc1-c1ccccc1
CS(=O)(=O)Nc1ccccc1C(=O)NCCSc1ccccc1
COc1ccc(NC(=O)N2CCC(n3cnc4ccccc43)CC2)cc1
COc1ccc(C(=O)C2CCCN(C(=O)C3=CCCC3)C2)c(C)c1 (stereo unspecified)
COc1ccc(C(=O)C2CCCN(C(=O)c3noc4c3CCCC4)C2)cc1F (stereo unspecified)
CCC1CCCCN1CCCNC(=O)c1ccc2c(c1)c(C)c(C)n2C (stereo unspecified)
O=C(Nc1cccnc1)c1ccc(COc2ccccc2Cl)o1
CCN(CC)C(=O)c1ccc(COc2ccccc2Br)o1
Cc1ccc(S(=O)(=O)NC(=O)COc2cc(C)ccc2C(C)C)cc1
Cc1ccc(S(=O)(=O)CC(O)COc2ccc(F)cc2Cl)cc1 (stereo unspecified)
CCN(CC)S(=O)(=O)c1ccc(OC)c(NC(=S)Nc2ccc(C)c(C)c2)c1
Cc1ccc(S(=O)(=O)N2CCC(=O)N(CCOCc3ccc(F)cc3)CC2)cc1
Cc1ccc(-c2nnc(N3CCCCC3)c3ccccc23)cc1S(=O)(=O)N1CCN(C)CC1
Cc1ccc(C)c(S(=O)(=O)C(C#N)c2nc3ccccc3nc2N2CC(C)OC(C)C2)c1 (stereo unspecified)
COc1cc(OC)cc(C(=O)NC(=S)NNC(=O)[C@H]2C[C@@H]2c2ccccc2)c1
CS(=O)(=O)c1ncc(Cl)c(C(=O)Nc2ccc(OC(F)F)cc2)n1
CS(=O)(=O)c1ncc(Cl)c(C(=O)Nc2ccc(N3CCOCC3)cc2)n1
Cc1nn(CC2CC2)c(=O)n1-c1ccc(Oc2ccccc2)cc1
N#Cc1c(Cl)cccc1N1CCCC1
CC(C)NCC(O)c1ccc(O)c(O)c1 (stereo unspecified)
C[C@@H](NCCc1ccc(O)cc1)[C@@H](O)c1ccc(O)cc1
CCc1ccccc1NC(=O)C1CC(c2ccc(OC)cc2)=NO1 (stereo unspecified)
N#CCCn1cc(/C=C2\NC(=S)N(c3ccccc3)C2=O)c(-c2ccc(F)cc2)n1
Cc1ccc(C(=O)N/C(=C\c2cccs2)c2nc3ccccc3[nH]2)cc1
COc1ccc(C(=O)N2CCCC(O)C2)cc1OC1CCN(C(C)C)CC1 (stereo unspecified)
CSc1ccc(C(=O)C2CCCN(C(=O)c3ccsc3)C2)cc1 (stereo unspecified)
CC(C)(C)CC(=O)NCCc1csc(-c2ccccc2)n1
N#C/C(=N\Nc1cccc(C(F)(F)F)c1)C(=O)c1ccsc1
CC[N+]1(CC)CC2=Cc3c(ccc4ccccc34)C(C)C2C1 (stereo unspecified)
CC(=O)N(C)c1ccc(NC(=O)C(Sc2ccccc2)c2ccccc2)cc1 (stereo unspecified)
CC(C)(C)C(=O)/C(C#N)=C/c1ccc(O)cc1
Cc1ccc(S(=O)(=O)Oc2cccc(/C=N/n3cnnc3)c2)cc1
CS(=O)(=O)C1=NN2C(=N)/C(=C\c3ccc(OC(=O)c4ccco4)cc3)C(=O)N=C2S1
CCCC1=NN2C(=N)/C(=C\c3ccc(SCc4ccco4)o3)C(=O)N=C2S1
Cc1ccc(S(=O)(=O)Oc2ccccc2/C=C2/SC(=O)NC2=O)cc1
Cc1ccc(S(=O)(=O)Oc2ccccc2/C=C2\SC(=O)NC2=O)cc1
CC(C)CS(=O)(=O)C1=NSC2=NC(=O)/C(=C\c3ccc(OC(=O)c4ccco4)cc3)C(=N)N21
CCOc1ccc(Br)cc1S(=O)(=O)N1CCCC1
Cc1ccccc1NC(=O)c1ccc(C)c(S(=O)(=O)N2CCN(C)CC2)c1
COc1ccc(/C=C/C(=O)NC2CCCCCCC2)cc1S(=O)(=O)N1CCOCC1
Oc1ccc(/C=N/n2c(-c3ccccc3)n[nH]c2=S)cc1Br
CN(c1ccc(O)cc1)c1nc(-c2cccs2)cs1
COc1ccc(C(=O)NCc2ccon2)cc1OC1CCN(C(C)C)CC1
COc1cc(CNCCc2ccccc2)cc(Br)c1OCC(=O)Nc1ccccc1C
Cn1c(SCc2nc3ccccc3s2)nnc1-c1cccs1
CC(=O)Nc1ccc(S(=O)(=O)Nc2nc3ccccc3nc2Nc2ccc(N)cc2)cc1
COc1ccc(-c2nnc(CSc3nc4ccccc4c(=O)n3CC3CCCO3)o2)cc1OC (stereo unspecified)
CC(C)(C)NS(=O)(=O)c1ccc(N2C(=O)c3ccccc3C2=O)cc1
Cc1noc(C)c1C(=O)Nc1sc(C)c(-c2ccccc2)c1C#N
O=C(OCc1nc2ccsc2c(=O)[nH]1)c1cc(Br)c(Br)s1
O=c1c(-c2ccccc2)c[nH]n1-c1cccc([N+](=O)[O-])c1
Cc1[nH]n(-c2ccccc2)c(=O)c1C(c1cccc([N+](=O)[O-])c1O)c1c(C)[nH]n(-c2ccccc2)c1=O
Cc1cccnc1NC(=O)c1cccc(S(=O)(=O)N2CCN(c3ccc(F)cc3)CC2)c1
O=C(C1CCN(S(=O)(=O)c2ccc(Br)s2)CC1)N1CCN(c2ccccc2)CC1
COc1cc(-c2nnc(SC/C=C/c3ccccc3)n2N)cc(OC)c1OC
CCOC(=O)c1sc(=S)n(CC)c1NC(=O)C1CC1
O=c1cc(CNc2ccc(Br)cc2)nc2sccn12
CCCN1Cc2cccc(C(=O)NCc3ccccc3OC)c2C1=O
